This passage reports Percent Effect results from ChEMBL document CHEMBL3988442, “University of Dundee, Small-Polar-MMV Screening Library” (2021).

Holding throughout (parameters): scale not given: direction of the effect not stated beside the values
Test [1] deals with Protein translocase subunit SecA (Escherichia coli (strain K12)) (UniProt P10408). The test can be described thus: Assay to Identify E. coli SecA ATPase Inhibitors. The test is classed as functional. Particulars: 30 µM.
The target of test [2] is T1, Ubiquitin-activating enzyme e1, putative (Leishmania donovani (strain BPK282A1)) (UniProt E9BSI1).
T1 sequence (whole entry): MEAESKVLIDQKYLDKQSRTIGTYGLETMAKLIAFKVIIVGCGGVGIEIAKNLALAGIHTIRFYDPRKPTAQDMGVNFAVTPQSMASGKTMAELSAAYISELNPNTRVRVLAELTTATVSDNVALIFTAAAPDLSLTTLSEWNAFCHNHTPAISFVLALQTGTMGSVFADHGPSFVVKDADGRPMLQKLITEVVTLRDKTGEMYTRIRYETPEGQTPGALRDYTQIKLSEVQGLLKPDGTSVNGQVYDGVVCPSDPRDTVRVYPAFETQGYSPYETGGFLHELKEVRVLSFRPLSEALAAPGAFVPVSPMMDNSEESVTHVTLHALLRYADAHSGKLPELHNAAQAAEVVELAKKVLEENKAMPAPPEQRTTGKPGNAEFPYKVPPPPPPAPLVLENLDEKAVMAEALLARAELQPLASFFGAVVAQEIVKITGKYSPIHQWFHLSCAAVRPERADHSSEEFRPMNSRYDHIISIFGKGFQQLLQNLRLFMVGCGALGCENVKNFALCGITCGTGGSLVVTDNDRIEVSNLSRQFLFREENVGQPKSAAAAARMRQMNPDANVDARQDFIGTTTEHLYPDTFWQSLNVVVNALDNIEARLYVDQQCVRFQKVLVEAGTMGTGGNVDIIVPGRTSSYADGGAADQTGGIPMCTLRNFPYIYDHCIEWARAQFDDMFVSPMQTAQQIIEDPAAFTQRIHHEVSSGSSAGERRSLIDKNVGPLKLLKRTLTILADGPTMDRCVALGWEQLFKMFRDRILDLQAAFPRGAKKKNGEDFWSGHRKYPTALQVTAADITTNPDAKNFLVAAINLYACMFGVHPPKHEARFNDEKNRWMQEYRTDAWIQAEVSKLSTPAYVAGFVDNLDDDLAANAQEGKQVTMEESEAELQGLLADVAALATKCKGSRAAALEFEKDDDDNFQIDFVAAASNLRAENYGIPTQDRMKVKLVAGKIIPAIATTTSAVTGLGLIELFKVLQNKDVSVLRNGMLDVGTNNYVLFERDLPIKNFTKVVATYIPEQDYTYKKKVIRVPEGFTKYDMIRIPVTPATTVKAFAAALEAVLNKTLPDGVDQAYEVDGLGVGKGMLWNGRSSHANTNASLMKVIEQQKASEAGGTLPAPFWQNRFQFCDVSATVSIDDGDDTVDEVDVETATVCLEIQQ
Description: Leishmania donovani Ubiquitin Activating Enzyme (LdE1). The test is classed as functional. Particulars: 30 µM.

Test [3] deals with AMP-activated protein kinase, AMPK (Homo sapiens) (UniProt P54646+O43741+P54619+Q9UGJ0+Q9Y478+Q13131+Q9UGI9). Description: AMP-dependent Kinase enzyme assay. An in vitro enzyme assay that detects ADP turnover that is directly proportional to AMPK activity. This uses naive AMPK that is activated during the assay with MK-8722. The test is classed as functional. Particulars: 30 µM.

Test [4] addresses Sialic acid-binding Ig-like lectin 9 (Homo sapiens) (UniProt Q9Y336). Description: Hs-Siglec9 ALPHAscreen SOP 20170721. Particulars: 10 µM.
The subject of test [5] is Trypanosoma cruzi. The test can be described thus: Trypanosoma cruzi phosphomannomutase and mannose-1-phosphate guanylyltransferase assay. It counts as functional. Conditions: 10 µM.
In test [6] the target is T2, Arginase-2, mitochondrial (Homo sapiens) (UniProt P78540).
T2 sequence (whole entry): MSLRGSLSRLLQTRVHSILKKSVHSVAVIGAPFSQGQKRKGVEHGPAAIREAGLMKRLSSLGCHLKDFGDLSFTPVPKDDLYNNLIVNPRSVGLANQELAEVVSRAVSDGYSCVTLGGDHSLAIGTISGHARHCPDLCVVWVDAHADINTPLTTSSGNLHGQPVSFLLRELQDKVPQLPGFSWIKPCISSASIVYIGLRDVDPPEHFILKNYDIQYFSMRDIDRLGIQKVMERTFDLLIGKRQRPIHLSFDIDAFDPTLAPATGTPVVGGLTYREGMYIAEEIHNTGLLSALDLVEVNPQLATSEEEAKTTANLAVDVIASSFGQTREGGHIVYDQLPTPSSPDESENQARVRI
The test can be described thus: in vitro enzyme assay to detect the production of urea directly proportional to the activity of Arginase II. Note: in the data most compounds retested in dose-response had high values. The test is classed as functional. Particulars: 33.3 µM.

The target of test [7] is T3, Proteasome subunit beta (Trypanosoma cruzi) (UniProt O96673).
T3 sequence (whole entry): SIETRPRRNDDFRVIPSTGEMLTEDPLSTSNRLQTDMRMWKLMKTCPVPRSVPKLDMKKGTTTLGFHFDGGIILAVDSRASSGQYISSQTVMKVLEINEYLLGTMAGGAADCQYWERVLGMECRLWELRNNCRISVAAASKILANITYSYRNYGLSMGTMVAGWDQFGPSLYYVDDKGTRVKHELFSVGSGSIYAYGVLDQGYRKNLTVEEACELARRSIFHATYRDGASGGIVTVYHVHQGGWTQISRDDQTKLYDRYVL
The test can be described thus: Trypanosoma cruzi proteasome chymotrypsin-like activity (TcProtChymo) assay. Note: in the data most compounds retested in dose-response had high values. It counts as functional. Conditions: 9.37 µM.

The species named for test [8] is Homo sapiens. Description: To identify inhibition of the IFN signalling (Jak-Stat) pathway via expression of an eGFP reporter gene under the control of an IFN-stimulated response element (ISRE) containing MxA promoter. Conditions: 30 µM. It counts as functional. For orientation: In a reporter assay the amount or activity of a reporter protein is the signal.
Test [9] concerns the target T4, Tyrosyl-tRNA synthetase, putative (Trypanosoma cruzi (strain CL Brener)) (UniProt Q4DSP6).
T4 sequence (whole entry): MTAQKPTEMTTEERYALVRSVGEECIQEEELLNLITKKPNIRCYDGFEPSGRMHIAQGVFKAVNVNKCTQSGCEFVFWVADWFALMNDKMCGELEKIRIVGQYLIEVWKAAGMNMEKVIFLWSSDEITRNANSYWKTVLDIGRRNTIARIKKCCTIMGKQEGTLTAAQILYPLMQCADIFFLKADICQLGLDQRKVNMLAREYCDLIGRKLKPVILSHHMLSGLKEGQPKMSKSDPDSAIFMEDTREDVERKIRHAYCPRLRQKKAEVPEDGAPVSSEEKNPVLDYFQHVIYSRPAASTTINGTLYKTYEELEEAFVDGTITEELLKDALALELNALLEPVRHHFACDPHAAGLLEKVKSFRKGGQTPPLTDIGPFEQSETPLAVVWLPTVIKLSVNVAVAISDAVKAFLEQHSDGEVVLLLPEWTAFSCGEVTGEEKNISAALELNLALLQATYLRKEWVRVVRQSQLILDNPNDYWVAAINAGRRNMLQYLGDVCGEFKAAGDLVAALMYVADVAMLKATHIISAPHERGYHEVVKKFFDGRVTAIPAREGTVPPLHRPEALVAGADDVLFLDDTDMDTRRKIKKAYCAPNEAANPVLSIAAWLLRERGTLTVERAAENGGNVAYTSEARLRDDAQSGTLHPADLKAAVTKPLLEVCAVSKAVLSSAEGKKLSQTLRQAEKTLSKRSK
The test can be described thus: Trypanosoma cruzi tyrosyl tRNA synthetase (TcYRS) _High Tyrosine SOP. Note: in the data most compounds retested in dose-response had high values. The test is classed as functional. Conditions: 30 µM.

The target of test [10] is T4, Tyrosyl-tRNA synthetase, putative (Trypanosoma cruzi (strain CL Brener)). Description: Trypanosoma cruzi tyrosyl tRNA synthetase (TcYRS) SOP. It counts as functional. Conditions: 30 µM.
Test [11] concerns the target Chromo domain-containing protein 1 (Saccharomyces cerevisiae (strain ATCC 204508 / S288c) (Baker's yeast)) (UniProt P32657). The test can be described thus: ScCHD-1 Enzyme Inhibition Assay. Note: in the data most compounds retested in dose-response had high values. Particulars: 30 µM. The test is classed as functional.

For some of these results: Results with a measured potency or affinity are listed apart.

Sequence of Chromo domain-containing protein 1 (Saccharomyces cerevisiae (strain ATCC 204508 / S288c) (Baker's yeast)) (P32657 whole entry, the tested form may be a part): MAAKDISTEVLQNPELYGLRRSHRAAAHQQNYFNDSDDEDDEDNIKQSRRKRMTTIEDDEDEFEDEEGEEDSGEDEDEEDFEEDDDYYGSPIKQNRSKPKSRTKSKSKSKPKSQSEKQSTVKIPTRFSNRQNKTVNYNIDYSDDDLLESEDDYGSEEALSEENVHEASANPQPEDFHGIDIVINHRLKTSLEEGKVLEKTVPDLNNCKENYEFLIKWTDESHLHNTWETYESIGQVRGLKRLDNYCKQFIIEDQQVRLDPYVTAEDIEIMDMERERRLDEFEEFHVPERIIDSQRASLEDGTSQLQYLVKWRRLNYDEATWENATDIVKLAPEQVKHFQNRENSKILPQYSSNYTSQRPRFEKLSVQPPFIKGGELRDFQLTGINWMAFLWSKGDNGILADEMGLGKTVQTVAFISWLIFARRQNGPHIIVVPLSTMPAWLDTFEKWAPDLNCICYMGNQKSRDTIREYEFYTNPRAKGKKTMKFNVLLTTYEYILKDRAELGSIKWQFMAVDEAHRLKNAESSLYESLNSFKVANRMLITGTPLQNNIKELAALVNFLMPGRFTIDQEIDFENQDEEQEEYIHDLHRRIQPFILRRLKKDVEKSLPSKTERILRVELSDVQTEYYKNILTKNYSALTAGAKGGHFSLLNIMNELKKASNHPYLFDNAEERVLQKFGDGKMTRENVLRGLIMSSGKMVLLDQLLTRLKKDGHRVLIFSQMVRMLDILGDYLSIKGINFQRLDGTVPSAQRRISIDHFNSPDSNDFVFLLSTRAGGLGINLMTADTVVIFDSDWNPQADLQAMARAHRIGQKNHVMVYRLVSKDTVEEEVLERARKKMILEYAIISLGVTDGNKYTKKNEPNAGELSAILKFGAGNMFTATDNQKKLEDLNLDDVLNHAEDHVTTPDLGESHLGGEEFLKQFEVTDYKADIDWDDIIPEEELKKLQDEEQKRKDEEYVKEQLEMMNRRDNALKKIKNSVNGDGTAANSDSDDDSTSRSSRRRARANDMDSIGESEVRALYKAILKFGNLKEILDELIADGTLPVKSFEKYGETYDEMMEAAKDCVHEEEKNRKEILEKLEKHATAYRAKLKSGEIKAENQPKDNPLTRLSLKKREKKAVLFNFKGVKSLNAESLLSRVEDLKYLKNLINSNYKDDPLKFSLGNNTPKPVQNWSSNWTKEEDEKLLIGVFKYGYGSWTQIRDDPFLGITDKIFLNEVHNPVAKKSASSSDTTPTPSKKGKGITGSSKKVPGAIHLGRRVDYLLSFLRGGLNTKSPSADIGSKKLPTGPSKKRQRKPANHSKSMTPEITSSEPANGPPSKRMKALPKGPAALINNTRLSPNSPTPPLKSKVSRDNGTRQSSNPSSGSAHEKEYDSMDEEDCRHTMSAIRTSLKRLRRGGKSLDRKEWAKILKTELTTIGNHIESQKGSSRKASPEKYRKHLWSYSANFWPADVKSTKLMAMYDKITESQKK
Sequence of Sialic acid-binding Ig-like lectin 9 (Homo sapiens) (Q9Y336 whole entry): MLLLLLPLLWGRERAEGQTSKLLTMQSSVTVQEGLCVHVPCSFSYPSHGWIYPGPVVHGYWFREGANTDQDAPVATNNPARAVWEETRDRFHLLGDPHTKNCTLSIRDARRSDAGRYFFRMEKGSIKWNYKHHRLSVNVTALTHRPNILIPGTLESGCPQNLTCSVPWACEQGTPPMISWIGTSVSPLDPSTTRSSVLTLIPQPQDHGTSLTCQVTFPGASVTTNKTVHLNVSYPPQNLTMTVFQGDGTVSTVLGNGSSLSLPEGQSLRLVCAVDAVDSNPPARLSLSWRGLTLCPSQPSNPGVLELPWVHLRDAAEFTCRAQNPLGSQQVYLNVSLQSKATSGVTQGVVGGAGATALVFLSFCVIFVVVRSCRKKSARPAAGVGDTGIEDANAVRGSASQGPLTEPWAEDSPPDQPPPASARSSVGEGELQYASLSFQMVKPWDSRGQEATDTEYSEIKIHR
Sequence of Protein translocase subunit SecA (Escherichia coli (strain K12)) (P10408 whole entry): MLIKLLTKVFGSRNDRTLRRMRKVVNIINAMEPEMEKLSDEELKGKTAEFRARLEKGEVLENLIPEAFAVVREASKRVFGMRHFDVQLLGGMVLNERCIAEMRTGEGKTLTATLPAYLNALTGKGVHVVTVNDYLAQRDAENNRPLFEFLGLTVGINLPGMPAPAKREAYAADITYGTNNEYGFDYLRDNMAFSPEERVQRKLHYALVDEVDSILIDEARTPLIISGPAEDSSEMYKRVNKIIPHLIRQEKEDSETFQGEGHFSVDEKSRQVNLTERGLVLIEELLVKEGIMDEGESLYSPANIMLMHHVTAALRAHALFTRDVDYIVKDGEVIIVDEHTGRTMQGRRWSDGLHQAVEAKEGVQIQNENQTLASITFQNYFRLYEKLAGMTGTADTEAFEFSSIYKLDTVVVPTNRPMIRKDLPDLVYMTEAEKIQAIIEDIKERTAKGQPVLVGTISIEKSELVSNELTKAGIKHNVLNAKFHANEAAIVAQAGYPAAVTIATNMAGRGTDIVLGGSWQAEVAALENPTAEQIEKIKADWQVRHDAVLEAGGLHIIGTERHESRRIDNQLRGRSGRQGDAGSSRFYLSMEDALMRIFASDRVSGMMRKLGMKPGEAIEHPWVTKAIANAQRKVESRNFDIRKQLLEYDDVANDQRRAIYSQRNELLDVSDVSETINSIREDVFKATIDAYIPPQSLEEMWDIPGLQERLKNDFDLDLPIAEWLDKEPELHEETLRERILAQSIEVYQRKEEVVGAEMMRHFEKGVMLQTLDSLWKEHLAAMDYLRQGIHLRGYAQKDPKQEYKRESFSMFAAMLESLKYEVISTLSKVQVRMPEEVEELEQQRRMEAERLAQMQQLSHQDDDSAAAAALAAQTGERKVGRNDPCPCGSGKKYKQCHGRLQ

Consider `CC(O)CN(CC(=O)NC(=O)NCC(F)(F)F)c1ccccc1` (stereo not drawn), for which the Percent Effect in [1] was -4.64%; in test [2], 7.79%; in [3], 6%; in test [4] it was 6.31%; in test [5] it was -3.82%; in [6], 1.9%. Moreover, the Percent Effect in test [7] was 7.36%; in test [8], 17.3%; in test [9] it was 0%; in test [10] it was 11.8%; in test [11], -9.73%.
As for `c1cnnc(N2CCCC2CNCc2cnc(N3CCCC3)nc2)c1` (stereo not drawn), the Percent Effect in test [1] is 0.488%; in test [2], -1.27%; in test [3] it was 13.5%; in [4], 6.03%; in test [5], 1.33%; in test [6] it was 2.8%. The Percent Effect in [7] is 4.8%; in test [8], 16.1%; in test [9], 5.21%; in [10] it was 0%; in test [11], -7.82%.
Turning to `c1cc2n(n1)CC(CNCc1ccc(OCC3CC3)nc1)CN2` (stereo not drawn), the Percent Effect in test [1] was -1.23%; in [2], 20.8%; in test [3] it was 11.1%; in [4] it was 4.04%; in test [5], 7.68%; in test [6], 0.356%. For the same compound, the Percent Effect in test [7] was 3.04%; in test [8], -0.525%; in [9], 13.6%; in [10], 24.4%; in [11] it was -9.69%.
Turning to `CCN(Cc1nc2c(cnn2C)c(=O)[nH]1)c1cccc(Cl)c1`, the Percent Effect was -2.52% in test [1]; 10.4% in test [2]; 4.11% in test [3]; -5.62% in test [4]; 1.27% in test [5]; 0.632% in test [6]. The Percent Effect in test [7] was 14.3%; in test [8] it was 16.2%; in [9], 1.91%; in [10] it was 14.1%; in [11] it was -9.43%.
For `Cc1cnn(CCNCc2ccccc2Oc2cccnc2)c1`, the Percent Effect in test [1] was -0.645%; in [2], 11.4%; in test [3], -5.35%; in test [4] it was -0.251%; in [5], -5.03%; in test [6], -9.25%. In addition, the Percent Effect in [7] is 23.3%; in test [8] it was 6.29%; in test [9], 8.33%; in test [10], 7.59%; in test [11], -26%.
Take `CC(C)CN(C)c1ccc(C(=O)N2CCCC2c2cnn(C)c2)cn1` (stereo not drawn): the Percent Effect was -0.585% in test [1]; 5.26% in test [2]; -6.48% in test [3]; -6.28% in [4]; 3.46% in test [5]; 1.44% in test [6]. The Percent Effect was 8.71% in test [7]; 11.2% in test [8]; 7.39% in test [9]; 23.5% in [10]; -10.4% in [11].
Turning to `Cn1c(Cn2ccnc2)nnc1C1CCN(Cc2cccnc2N)CC1`, the Percent Effect in [1] was -2.31%; in [2], -9.72%; in test [3], 1.79%; in [4], -9.15%; in [5], -2.62%; in [6], 3.53%. For the same compound, the Percent Effect is 9.12% in [7]; -8.94% in [8]; 2.1% in test [9]; 2.56% in [10]; -3.65% in test [11].
For `COc1ccc(CN2CCn3cc(CN4CCCCC4)nc3C2)cc1`, the Percent Effect in test [1] was -4.9%; in test [2], 2.6%; in test [3] it was 1.83%; in test [4], -4.04%; in [5], -0.888%; in [6] it was -4.52%. Also, the Percent Effect in test [7] was 10.3%; in [8] it was -6.42%; in test [9] it was 3.17%; in [10], -8.97%; in test [11] it was -2.75%.
